# ± gives the standard deviation of the averaged measurements.
# Legend:
# Test in all cases: promoter activity interaction Z-score (Lux/OD deviation from empty-vector control); higher = stronger promoter induction by the compound
# [1] = tested on: E. coli BW25113 acrABp lux reporter
# Summary of the method: (§1)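 Four 1:2 dilutions of each compound were tested in biological duplicates on E. coli BW25113 carrying low-copy luxCDABE promoter reporters, either wild type or deleted for one of three genes. Cultures of 40 µl LB Lennox in 384-well plates were kept at 37°C and read for OD600 and luminescence every 30 min for 12 h. Integration windows were 0–8 h for wild type and 1–9 h for deletion strains, and wells under 10% of the median growth value were discarded. The score is a Z-transformed residual of growth-normalised luminescence relative to a control fit.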
# [2] = tested on: E. coli BW25113 micFp lux reporter
# Summary of the method: as §1
# [3] = tested on: E. coli BW25113 ompFp lux reporter
# Summary of the method: as §1
# [4] = tested on: E. coli BW25113 robp lux reporter
# Summary of the method: as §1
# [5] = tested on: E. coli BW25113 soxSp lux reporter
# Summary of the method: as §1
# [6] = tested on: E. coli BW25113 tolCp lux reporter
# Summary of the method: as §1
# [7] = 0.11 µg/ml, genetic background: wild type
# [8] = 0.11 µg/ml, genetic background: ΔmarA
# [9] = 0.11 µg/ml, genetic background: Δrob
# [10] = 0.11 µg/ml, genetic background: ΔsoxS
# [11] = 0.23 µg/ml, genetic background: wild type
# [12] = 0.23 µg/ml, genetic background: ΔmarA
# [13] = 0.23 µg/ml, genetic background: Δrob
# [14] = 0.23 µg/ml, genetic background: ΔsoxS
# [15] = 0.46 µg/ml, genetic background: wild type
# [16] = 0.46 µg/ml, genetic background: ΔmarA
# [17] = 0.46 µg/ml, genetic background: Δrob
# [18] = 0.46 µg/ml, genetic background: ΔsoxS
smiles,measurement,setting,value
N[C@@H](C(=O)N[C@@H]1C(=O)N2C(C(=O)O)=C(Cl)CS[C@H]12)c1ccccc1 [Cefaclor],promoter activity interaction Z-score,[1]; [7],-0.0672 ± 0.0046
same,promoter activity interaction Z-score,[1]; [8],0.0667 ± 0.63
same,promoter activity interaction Z-score,[1]; [9],-0.0825 ± 0.022
same,promoter activity interaction Z-score,[1]; [10],0.202 ± 0.33
same,promoter activity interaction Z-score,[1]; [11],0.0822 ± 0.27
same,promoter activity interaction Z-score,[1]; [12],-0.226 ± 0.26
same,promoter activity interaction Z-score,[1]; [13],-0.0254 ± 0.2
same,promoter activity interaction Z-score,[1]; [14],0.108 ± 0.18
same,promoter activity interaction Z-score,[1]; [15],-0.327 ± 0.23
same,promoter activity interaction Z-score,[1]; [16],0.267 ± 0.91
same,promoter activity interaction Z-score,[1]; [17],0.0322 ± 0.2
same,promoter activity interaction Z-score,[1]; [18],0.0468 ± 0.32
same,promoter activity interaction Z-score,[2]; [7],-0.186 ± 0.14
same,promoter activity interaction Z-score,[2]; [8],-0.0579 ± 0.053
same,promoter activity interaction Z-score,[2]; [9],-0.0069 ± 0.16
same,promoter activity interaction Z-score,[2]; [10],-0.168 ± 0.014
same,promoter activity interaction Z-score,[2]; [11],0.286 ± 0.18
same,promoter activity interaction Z-score,[2]; [12],0.0237 ± 0.12
same,promoter activity interaction Z-score,[2]; [13],-0.137 ± 0.035
same,promoter activity interaction Z-score,[2]; [14],-0.23 ± 0.11
same,promoter activity interaction Z-score,[2]; [15],-0.0523 ± 0.022
same,promoter activity interaction Z-score,[2]; [16],-0.0548 ± 0.1
same,promoter activity interaction Z-score,[2]; [17],0.072 ± 0.35
same,promoter activity interaction Z-score,[2]; [18],0.0997 ± 0.0034
same,promoter activity interaction Z-score,[3]; [7],-0.0486 ± 0.033
same,promoter activity interaction Z-score,[3]; [8],0.00202 ± 0.074
same,promoter activity interaction Z-score,[3]; [9],-0.037 ± 0.097
same,promoter activity interaction Z-score,[3]; [10],0.00353 ± 0.4
same,promoter activity interaction Z-score,[3]; [11],0.205 ± 0.32
same,promoter activity interaction Z-score,[3]; [12],-0.158 ± 0.14
same,promoter activity interaction Z-score,[3]; [13],0.0924 ± 0.14
same,promoter activity interaction Z-score,[3]; [14],-0.0604 ± 0.083
same,promoter activity interaction Z-score,[3]; [15],-0.3379 ± 0.00077
same,promoter activity interaction Z-score,[3]; [16],0.243 ± 0.29
same,promoter activity interaction Z-score,[3]; [17],0.261 ± 0.15
same,promoter activity interaction Z-score,[3]; [18],0.0432 ± 0.23
same,promoter activity interaction Z-score,[4]; [7],0.143 ± 0.35
same,promoter activity interaction Z-score,[4]; [8],-0.548 ± 0.49
same,promoter activity interaction Z-score,[4]; [9],-0.0741 ± 0.49
same,promoter activity interaction Z-score,[4]; [10],-0.204 ± 0.27
same,promoter activity interaction Z-score,[4]; [11],0.403 ± 0.76
same,promoter activity interaction Z-score,[4]; [12],-0.533 ± 0.12
same,promoter activity interaction Z-score,[4]; [13],-0.17 ± 0.038
same,promoter activity interaction Z-score,[4]; [14],0.0114 ± 0.73
same,promoter activity interaction Z-score,[4]; [15],-0.312 ± 0.44
same,promoter activity interaction Z-score,[4]; [16],-0.025 ± 0.62
same,promoter activity interaction Z-score,[4]; [17],-0.475 ± 0.67
same,promoter activity interaction Z-score,[4]; [18],-0.073 ± 1.2
same,promoter activity interaction Z-score,[5]; [7],0.0812 ± 0.014
same,promoter activity interaction Z-score,[5]; [8],0.114 ± 0.011
same,promoter activity interaction Z-score,[5]; [9],0.166 ± 0.057
same,promoter activity interaction Z-score,[5]; [10],0.145 ± 0.29
same,promoter activity interaction Z-score,[5]; [11],0.222 ± 0.12
same,promoter activity interaction Z-score,[5]; [12],0.143 ± 0.22
same,promoter activity interaction Z-score,[5]; [13],0.159 ± 0.22
same,promoter activity interaction Z-score,[5]; [14],0.00336 ± 0.19
same,promoter activity interaction Z-score,[5]; [15],-0.146 ± 0.12
same,promoter activity interaction Z-score,[5]; [16],-0.0654 ± 0.045
same,promoter activity interaction Z-score,[5]; [17],0.255 ± 0.11
same,promoter activity interaction Z-score,[5]; [18],-0.0397 ± 0.37
same,promoter activity interaction Z-score,[6]; [7],-0.564 ± 0.28
same,promoter activity interaction Z-score,[6]; [8],0.134 ± 0.67
same,promoter activity interaction Z-score,[6]; [9],0.613 ± 0.26
same,promoter activity interaction Z-score,[6]; [10],-0.636 ± 0.056
same,promoter activity interaction Z-score,[6]; [11],0.674 ± 0.6
same,promoter activity interaction Z-score,[6]; [12],-0.149 ± 1.3
same,promoter activity interaction Z-score,[6]; [13],0.0751 ± 0.037
same,promoter activity interaction Z-score,[6]; [14],-0.124 ± 0.055
same,promoter activity interaction Z-score,[6]; [15],-0.115 ± 0.33
same,promoter activity interaction Z-score,[6]; [16],-0.727 ± 1.3
same,promoter activity interaction Z-score,[6]; [17],-0.374 ± 0.56
same,promoter activity interaction Z-score,[6]; [18],-0.124 ± 0.67
